PubChem BioAssay

assay: EMT-state selective cytotoxicity in co-culture – imaging, PC-3E GFP, TEM4-18 mCherry, primary screen (AID 1345086); conditions: PC-3E GFP / TEM4-18 mCherry co-culture, imaging cell counts; measured here: mesenchymal TEM4-18 mCherry cell survival; at 1 µM;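 also: cells exposed to compound for 72 h before imaging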

For `CN1CCC(=C2c3ccccc3Sc3ccccc32)CC1`, which normalised cell number is on record?
The normalised cell number was 1.11.

For `Cc1ccsc1/C=C/C1=NCCCN1C`, which normalised cell number is on record?
Its normalised cell number is 1.38.

Which normalised cell number does the source give for `Cc1ccccc1OCC(O)CO` (centres undefined) here?
Its normalised cell number is 1.1.

For `O=c1ccc2ccccc2o1`, which normalised cell number is on record?
The normalised cell number was 1.1.

Which normalised cell number does the source give for `CC(=O)OC/C=C(C)/C=C/C=C(C)/C=C/C1=C(C)CCCC1(C)C` here?
The normalised cell number was 0.94.

For `CCn1cc(C(=O)O)c(=O)c2cnc(N3CCCC3)nc21`, which normalised cell number is on record?
The normalised cell number was 0.88.

For `Cc1c(NC(C)C)c(=O)n(-c2ccccc2)n1C`, which normalised cell number is on record?
The normalised cell number was 0.8.

With `NS(=O)(=O)c1cc2c(cc1Cl)NC(CSCc1ccccc1)=NS2(=O)=O` as the molecule, how does the normalised cell number read?
The normalised cell number was 1.28.

For `Cc1ccc(C(=O)c2ccc(CC(=O)O)n2C)cc1`, which normalised cell number is on record?
Its normalised cell number is 1.

For `CCOc1ccc(NC(C)=O)cc1`, which normalised cell number is on record?
Its normalised cell number is 1.35.

Which normalised cell number does the source give for `OC(CCN1CCCCC1)(c1ccccc1)c1ccccc1` here?
Its normalised cell number is 0.92.

With `O=C(O)c1ccccc1C(=O)Nc1ccc(S(=O)(=O)Nc2nccs2)cc1` as the molecule, how does the normalised cell number read?
The normalised cell number was 1.17.

With `CCCCCCCCNC(C)C(O)c1ccc(SC(C)C)cc1` (centres undefined) as the molecule, how does the normalised cell number read?
The normalised cell number was 0.96.

For `CN(C)CCOC(=O)C(c1ccccc1)C1(O)CCCC1` (centres undefined), which normalised cell number is on record?
The normalised cell number was 1.52.

Which normalised cell number does the source give for `COc1ccc(C(=O)c2ccccc2O)c(O)c1` here?
Its normalised cell number is 1.63.

Which normalised cell number does the source give for `CN1CCC(OC(c2ccccc2)c2ccccc2)CC1` here?
The normalised cell number was 1.2.

For `Cc1cc(-c2ccccc2)nnc1NCCN1CCOCC1`, which normalised cell number is on record?
The normalised cell number was 1.08.

For `CCN(CC)CCOC(=O)C(c1ccccc1)C1CCCCC1` (centres undefined), which normalised cell number is on record?
Its normalised cell number is 0.89.

Which normalised cell number does the source give for `CCC(=O)c1c(O)cc(O)cc1O` here?
Its normalised cell number is 0.96.

Which normalised cell number does the source give for `NC(=O)NC1NC(=O)NC1=O` (centres undefined) here?
Its normalised cell number is 1.11.

For `CC1CCc2cc(F)cc3c(=O)c(C(=O)O)cn1c23` (centres undefined), which normalised cell number is on record?
Its normalised cell number is 1.05.

For `CCCCN(CCCC)CCCOC(=O)c1ccc(N)cc1`, which normalised cell number is on record?
Its normalised cell number is 1.2.

Which normalised cell number does the source give for `Cn1c([N+](=O)[O-])cnc1COC(N)=O` here?
Its normalised cell number is 1.01.

Which normalised cell number does the source give for `C[N+]12CCC(CC1)C(OC(=O)C(O)(c1ccccc1)c1ccccc1)C2` (centres undefined) here?
The normalised cell number was 1.33.

For `O=C1c2c(O)cccc2Cc2cccc(O)c21`, which normalised cell number is on record?
Its normalised cell number is 1.19.

With `CCN(CC)CCNc1ccc(CO)c2sc3ccccc3c(=O)c12` as the molecule, how does the normalised cell number read?
The normalised cell number was 0.74.

Which normalised cell number does the source give for `O=C(O)CCC(=O)c1ccc(-c2ccccc2)cc1` here?
The normalised cell number was 1.15.

Which normalised cell number does the source give for `COc1cccc(OC)c1C(=O)N[C@@H]1C(=O)N2[C@@H]1SC(C)(C)[C@@H]2C(=O)O` here?
Its normalised cell number is 1.15.

For `O=C(O)CCNC(=O)c1ccccc1`, which normalised cell number is on record?
Its normalised cell number is 0.87.

Which normalised cell number does the source give for `CCN1CCCC(OC(=O)C(c2ccccc2)c2ccccc2)C1` (centres undefined) here?
Its normalised cell number is 1.19.

Which normalised cell number does the source give for `CCCCC(CC)CN1CN(CC(CC)CCCC)CC(C)(N)C1` (centres undefined) here?
The normalised cell number was 0.85.

For `CCN(CCCc1ccccc1)CCCc1ccccc1`, which normalised cell number is on record?
The normalised cell number was 1.12.

Which normalised cell number does the source give for `CC1(C)OC(=O)NC1=O` here?
The normalised cell number was 1.41.

With `Nc1ccc(S(=O)(=O)NC(=O)c2ccccc2)cc1` as the molecule, how does the normalised cell number read?
Its normalised cell number is 1.46.

With `CCCCOc1ccc(C(=O)CCN2CCCCC2)cc1` as the molecule, how does the normalised cell number read?
The normalised cell number was 1.41.

With `COc1cc(NS(=O)(=O)c2ccc(N)cc2)ncn1` as the molecule, how does the normalised cell number read?
Its normalised cell number is 0.86.

For `NC(N)=NS(=O)(=O)c1ccc(N)cc1`, which normalised cell number is on record?
Its normalised cell number is 0.98.

With `Cc1cc(CC(=O)O)n(C)c1C(=O)c1ccc(Cl)cc1` as the molecule, how does the normalised cell number read?
The normalised cell number was 0.98.

For `C[C@H](N)[C@H](O)c1cccc(O)c1`, which normalised cell number is on record?
The normalised cell number was 1.1.
